# Pf apPOL block = Pf-apPOL DNA polymerase inhibition; 0.25% of 210,000 active; inhibition, % at 10 µM; AID 1794808; Recombinant Pf-apPOL, molecular beacon fluorescence, 1.5 h
# mHTT-CaM PPI inh = inhibitors of human mutant huntingtin-calmodulin interaction; AlphaScreen His-mHTT/GST-CaM binding, luminescence; 3.6% of 190,000 active; inhibition, % at 15 µM; AID 1671202; P42858;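 also: 0% = both proteins with DMSO and 100% = one protein alone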
# Active calls of the source: *; nt = no result shown; ! = not confirmed by another sample. This is a sample that favours compounds with a hit; in the whole collection about 3.6% have one here. Rule as the data show it: active = inhibition above about 50%; inactive = the rest.
SMILES,Pf apPOL block,mHTT-CaM PPI inh
Cc1[nH]nc2c1C(c1cc(F)cc(F)c1)SCC(=O)N2 (centres undefined),1,-4
CCOc1cc(C(c2c(O)c3ccccc3oc2=O)c2c(O)c3ccccc3oc2=O)ccc1O,-10,84*
Cc1cccc(N2CCN(CCc3ccccc3)CC2)c1C,-2,100*
Cc1nc(C(=O)Nc2ccc3c(c2)OCO3)c(C)n1C1CCN(C)CC1,-2,71*
O=C1c2ccccc2C(=O)c2ccccc21,3,nt
Cc1ccc(CC2C(=O)N(C)C(=O)N(C)C2=O)s1,-6,7
CC12CN3CC(C)(CN(C1)C3c1cccs1)C2=O (centres undefined),-1,-4
COc1cc(C=C[N+](=O)[O-])c([N+](=O)[O-])cc1OC,16,nt
CC1N=C(c2ccccc2)c2ccccc2N(CC(=O)Nc2ccc(F)cc2Cl)C1=O (centres undefined),-19,5
CCOc1cc(/C=C/[N+](=O)[O-])cc(Br)c1O,-15,78*
O=C(COc1cccc(Cl)c1)N1CCCN(C2CCN(Cc3ccccc3)C2=O)CC1 (centres undefined),0,75*
O=[N+]([O-])c1ccc(Cl)c2nonc12,nt,96*
COc1ccc(C2C(C#N)=C(N)Oc3c2c(=O)oc2ccccc32)c(OC)c1 (centres undefined),-7,13
COc1cc(C=C2C(=O)NC(=O)NC2=O)ccc1OCC(=O)O,-1,4
N#CC1=C(N)C(C#N)(C#N)C(c2ccccc2C(F)(F)F)C2CSCC=C12 (centres undefined),-3,55*
Clc1ccc(CN2CCN(c3ccccc3)CC2)c(Cl)c1,-3,26
Cc1cc([N+](=O)[O-])nn1CC(=O)Nc1ccc(Cl)cc1C(=O)c1ccccc1,1,3
NCCc1cc(O)c(O)cc1O,nt,31
CN(C)C(=O)Oc1ccc2c(c1)OC(=Cc1ccco1)C2=O,0,6
CCCn1cc(C(=O)NCc2ccc3c(c2)OCO3)c2cccnc21,-11,-1
Cc1ccc(N2CCN(CCc3ccccc3)CC2)cc1,-3,15
COc1ccc(N2CCN(Cc3cccc(Cl)c3Cl)CC2)cc1,5,56*
COc1ccc2c(c1)C1(CCN(S(C)(=O)=O)C1)C(=O)N2C (centres undefined),-3,-6
COc1cc(/C=C/[N+](=O)[O-])cc(I)c1OCc1ccccc1,-4,4
CCn1cc(C(=O)Nc2ccc(C)cc2Cl)c2cccnc21,0,15
SMILES,Pf apPOL block,mHTT-CaM PPI inh
Cc1ccc(Sc2cc(C(=O)N3CCC4(CC3)OCCO4)c3ccccc3n2)cc1,-3,16
O=c1oc2ccccc2c(O)c1C(c1cccnc1)c1c(O)c2ccccc2oc1=O,-4,7
COc1cc(/C=C/[N+](=O)[O-])c(OC)cc1C,-4,25
COc1ccc2c(c1)C1(CCN(C(=O)c3ccc(F)cc3)C1)C(=O)N2 (centres undefined),0,10
COC(=O)c1ccc(CCl)s1,nt,100*
c1ccc(Oc2ccc3[nH]cc(CCN4CC4)c3c2)cc1,nt,72*
Brc1ccc(C2CC(c3cccnc3)Nc3ncnn32)cc1 (centres undefined),-4,-2
COc1ccc2c(c1)C1(CCN(S(=O)(=O)c3ccc(F)c(F)c3)C1)C(=O)N2C (centres undefined),-5,9
COc1cc(/C=C/[N+](=O)[O-])cc(I)c1O,-3,52*
O=C(O)C1Nc2c(F)cccc2C2C(Cl)C(Sc3ccccc3[N+](=O)[O-])CC12 (centres undefined),1,68*
NC(Cc1cc(O)c(O)cc1O)C(=O)O (centres undefined),81*,nt
Nc1c(S(=O)(=O)F)cc(Br)c2c1C(=O)c1ccccc1C2=O,48,40
O=[N+]([O-])c1c(Br)c([N+](=O)[O-])c2n[nH]nc2c1Br,-4,88*
Nc1nc2ccccc2c(-c2cccc3ccccc23)c1CN1CC1,nt,98*
CC1CN(c2ccc(C(F)(F)F)cc2[N+](=O)[O-])CCN1 (centres undefined),4,0
COc1ccc2c(c1)C1(CCN(C(=O)Cc3ccccc3Cl)C1)C(=O)N2C (centres undefined),-2,18
S=C(SSC(=S)N1CCCCC1)N1CCCCC1,nt,51*
O=[N+]([O-])c1ccc(N2CCOCC2)c2nonc12,-84,nt
Fc1ccc2c(c1)[C@@H]1C=CC[C@@H]1[C@H](c1cccnc1)N2,nt,17
CN1CCN(c2cc3nc(N)c(C#N)nc3cc2F)CC1,nt,-1
Cc1nc(C(=O)Nc2ccc3c(c2)OCCO3)c(C)n1C1CCN(C)CC1,3,14
O=C1C=CC(=O)c2c(O)cccc21,97*,nt
Cc1cccc(/C=C/c2nc3ccccc3c(=O)n2-c2cccc(O)c2)c1,-12,25
COc1ccc(N2CCN(Cc3ccc(Cl)cc3Cl)CC2)cc1,-5,61*
COc1ccc(-n2c(/C=C/c3ccc(O)c(OC)c3)nc3ccccc3c2=O)cc1,-4,10
SMILES,Pf apPOL block,mHTT-CaM PPI inh
CC12CCC3C(CC=C4CC(O)CCC43C)C1CC(=Cc1ccccc1Cl)C2=O (centres undefined),-1,3
CC12CCC3C(CC=C4CC(OC(=O)C=Cc5ccccc5)CCC43C)C1CCC2=O (centres undefined),-7,-6
OC1CN2CCC1C(c1ccccc1)C2 (centres undefined),-1,-3
CCOc1ccc(C=C2CC3C4CCC5CCCCC5(C)C4CCC3(C)C2=O)cc1 (centres undefined),3,-8
Cc1ccccc1-n1c(/C=C2\C(=O)N(C)c3ccccc32)nc2ccccc2c1=O,-1,65*
CCCN1CCN(C(=O)Cc2c[nH]c3ncccc23)CC1,2,-7
O=S(=O)(F)c1ccc(-c2nnc(-c3ccccc3)o2)cc1,3,9
O=S(=O)(F)c1ccc(C2=CC(c3ccccc3)n3ncnc3N2)cc1 (centres undefined),-5,100*
CN(C)C(=O)Oc1ccc2c(c1)OC(=CC=Cc1ccccc1)C2=O,-4,59*!
CC(C)c1ccc(C=C2CC3C4CCC5CC(O)CCC5(C)C4CCC3(C)C2O)cc1 (centres undefined),-6,8
Cn1c(=O)c2c(c3ccccc31)NC(=S)NN=C2,nt,97*
O=c1[nH]c(=S)[nH]c(O)c1C=C1C=CC=N1,89*,nt
O=C(CN1CCOCC1)Nc1ccc(Br)cc1C(=O)c1ccccc1,-4,3
Cc1cccc2c1OC1(CCN(C)CC1)NC2=O,-2,-3
O=[N+]([O-])c1cc2nonc2c2n[nH]nc12,nt,10
COCCN1CCC(N2CCCN(C(=O)COc3cccc(C)c3)CC2)C1=O (centres undefined),1,22
Cc1ccc(-n2cccc2C=C2C(=O)NC(=O)NC2=O)cc1Cl,4,80*
COc1ccc2c(c1)C1(CCN(C(=O)CC(C)(C)C)C1)C(=O)N2C (centres undefined),-5,-4
NCCc1c[nH]c2ccc(OCc3ccccc3)cc12,3,80*!
O=C(c1ccc2c(c1)ncn2-c1ccc(OCc2ccccc2)cc1)N1CCC2(CC1)OCCO2,-6,52*
COc1cc(/C=C/[N+](=O)[O-])cc(Br)c1O,-1,52*
C#CCOc1c(I)cc(/C=C/[N+](=O)[O-])cc1OC,0,14
CCSc1oc(C)cc1C=C(C#N)C#N,nt,-9
O=S(=O)(F)CCSc1nc2ccccc2o1,3,15
CN(C)c1ccc2c(C(F)(F)F)cc(=O)oc2c1,nt,-42

# Compound activity (PubChem BioAssay)
